Assay outcomes deposited in PubChem by National Center for Advancing Translational Sciences (NCATS).
Only a selection was taken, and hits are over-represented in it overall.
nsP2pro inh = blocks chikungunya virus nsP2 protease peptide cleavage | FRET peptide cleavage, nsP2pro, fluorescence 1 h | Potency, µM (series often up to 24.9 µM), most hits filed as inhibitors | actives 1.1% (n = 31,000) | AID 1964107; further: nearly all actives have a fitted effect of over 60% in size
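Enzyme 150 nM, substrate 2.5 uM (both final); Tris-HCl 10 mM pH 8.0 + 0.01% Tween 20; cpd up to 25 uM, 7 pts; 15 min preinc., 1 h RT; fluorescence ex 525/em 598.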
CHIKV nsP2 cell = cell-based CHIKV nsP2 protease inhibition, secondary; shares compounds with nsP2pro inh; cell-based CHIKV nsP2 protease reporter assay; Potency, µM (highest dose often 51.1 µM), usual class: inhibitors; actives 10% (n = 450); further: nearly all actives have a fitted effect of over 70% in size
Target sequence (Q8JUX6 220-798 limits assumed): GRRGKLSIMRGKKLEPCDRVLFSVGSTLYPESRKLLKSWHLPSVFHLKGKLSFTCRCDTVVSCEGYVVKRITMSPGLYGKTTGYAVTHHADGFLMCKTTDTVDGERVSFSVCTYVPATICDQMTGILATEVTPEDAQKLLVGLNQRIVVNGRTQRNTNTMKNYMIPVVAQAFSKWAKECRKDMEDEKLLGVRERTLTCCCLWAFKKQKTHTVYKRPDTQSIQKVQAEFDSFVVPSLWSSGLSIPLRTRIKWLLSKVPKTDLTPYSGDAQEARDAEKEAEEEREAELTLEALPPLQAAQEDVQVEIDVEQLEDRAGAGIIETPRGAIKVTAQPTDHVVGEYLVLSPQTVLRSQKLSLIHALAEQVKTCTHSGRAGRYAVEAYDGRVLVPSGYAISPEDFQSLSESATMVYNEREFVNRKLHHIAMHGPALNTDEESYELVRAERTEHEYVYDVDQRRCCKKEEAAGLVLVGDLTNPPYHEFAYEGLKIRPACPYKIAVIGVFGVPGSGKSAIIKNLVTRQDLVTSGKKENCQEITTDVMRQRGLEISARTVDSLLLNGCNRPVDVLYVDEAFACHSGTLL
CHIKV NSP2 FL = full-length CHIKV NSP2 protease inhibition, selectivity; shares compounds with nsP2pro inh; actives 39% (n = 410); AID 1964101; Full-length CHIKV NSP2 protease enzymatic counterscreen; Potency, µM (top dose mostly 50.7 µM), actives largely listed as inhibitors; further: nearly all actives have a fitted effect of over 65% in size
Furin counterscr = inhibits human furin in a CHIKV nsP2 protease selectivity counterscreen; shares compounds with nsP2pro inh; Recombinant human furin enzymatic counterscreen, fluorogenic substrate; Potency, µM (series often up to 50.6 µM), usual class: inhibitors; actives 6% (n = 410); AID 1964102
nsP2 NS23 pep = blocks CHIKV nsP2 protease cleavage of endogenous NS2/3 peptide; Purified CHIKV nsP2 protease, endogenous NS2/3 peptide cleavage; Potency, µM (doses to about 51 µM), most hits filed as inhibitors; shares compounds with nsP2pro inh; actives 34% (n = 410); AID 1964103; further: nearly all actives have a fitted effect of over 55% in size
Papain counter = papain protease inhibition, counterscreen for nsP2pro inhibitors | shares compounds with nsP2pro inh | purified papain protease activity, enzymatic inhibition | Potency, µM (titrated, usually from 51 µM), usual class: inhibitors | actives 5% (n = 410)
nsP2pro confirm = confirmation of CHIKV nsP2 protease inhibitors; shares compounds with nsP2pro inh; CHIKV nsP2 protease enzymatic activity, qHTS; Potency, µM (top dose mostly 25.5 µM), hits mostly inhibitors; actives 43% (n = 410); further: nearly all actives have a fitted effect of over 75% in size
HCV NS3 4A cs = inhibits HCV NS3/4A protease in an nsP2pro selectivity counterscreen | actives 20% (n = 410) | HCV NS3/4A protease biochemical counterscreen | shares compounds with nsP2pro inh | Potency, µM (doses to about 50.9 µM), usual class: inhibitors; further: nearly all actives have a fitted effect of over 55% in size
Large screens that a line does not name were inactive (follow-up assays come after a bar, where shown). The call rests on the fitted dose curve.

O=C(O)C1NCc2[nH]cnc2C1c1ccccc1 (centres undefined)	none
CC1=C2C3OC(=O)C(C)C3(O)CCC2(C)CCC1 (centres undefined)	none
COc1cccc2c1C(=O)c1c(O)c3c(c(O)c1C2=O)C[C@@](O)(C(=O)CO)CC3OC1CC(N2CCOC(OC)C2)C(O)C(C)O1 (some centres undefined)	none
C[C@H](NC(=O)[C@H](Cc1ccccc1)NC(=O)OCc1ccccc1)C(=O)CF	nsP2pro inh inconclusive | CHIKV nsP2 cell inactive | CHIKV NSP2 FL inconclusive | Furin counterscr inactive | nsP2 NS23 pep inactive | Papain counter 0.046µM | nsP2pro confirm inconclusive | HCV NS3 4A cs inactive
CCCc1cnc(C)nc1N1CC[C@@H](NC(=O)c2cnccn2)[C@H](O)C1	none
Cc1ccccc1Cn1c(C(=O)O)c(CNCc2cccc(F)c2)c2ccccc21	none
Cc1ccc(CN(C)c2ncnc3ccc(-c4ccc(CO)o4)cc23)o1	none
CC(C)c1ccc(CC(=O)N2CCC[C@@H](c3cccc(OC(C)(C)C(=O)O)c3)C2)cc1	none
CCc1ccc(NS(=O)(=O)c2ccc3[nH]c4c(c3c2)CCCCCC4)cc1	none
O=c1[nH]c(-c2ccc(F)cc2)nc2c1CCN(S(=O)(=O)c1cccs1)C2	none
CCOC(=O)[C@H](CCc1ccccc1)N[C@@H](C)C(=O)N1CCC[C@H]1C(=O)O	none
CCN(CC)CCCNc1sc(S(=O)(=O)c2ccccc2)nc1S(=O)(=O)c1ccc(Cl)cc1	none
COc1ccccc1OC1(C(=O)O)CCN(Cc2cccnc2)CC1	none
O=C(Nc1ccccc1)N1CCC(OCc2noc(C3CCCO3)n2)CC1 (centres undefined)	none
C=CC(C)(C)c1[nH]c2ccccc2c1C1=C(O)C(=O)C(c2c[nH]c3c(CC=C(C)C)cccc23)=C(O)C1=O	nsP2pro inh inconclusive | CHIKV nsP2 cell inactive | CHIKV NSP2 FL inactive | Furin counterscr inactive | nsP2 NS23 pep inactive | Papain counter 2.6µM | nsP2pro confirm inactive | HCV NS3 4A cs 4.1µM
CN1Cc2c(Cl)cc(Cl)cc2[C@H](c2cccc(S(=O)(=O)NCCOCCOCCNC(=O)NCCCCNC(=O)NCCOCCOCCNS(=O)(=O)c3cccc([C@@H]4CN(C)Cc5c(Cl)cc(Cl)cc54)c3)c2)C1	none
COc1ccc(-c2ccc3nc(-c4cccc(F)c4)oc3c2)c(OC)c1OC	nsP2pro inh inconclusive | CHIKV nsP2 cell inconclusive
COc1ccc(C(=O)N(Cc2ccco2)Cc2ccco2)c(O)c1	nsP2pro inh 5µM | CHIKV nsP2 cell 21µM | CHIKV NSP2 FL inconclusive | Furin counterscr inactive | nsP2 NS23 pep inconclusive | Papain counter inactive | nsP2pro confirm inconclusive | HCV NS3 4A cs inconclusive
Cc1nccn1CC1CCc2c(c3ccccc3n2C)C1=O (centres undefined)	none
CCNC(=O)c1ccc(-c2ccc3ncnc(NCCc4cnc[nH]4)c3c2)o1	none
CC(C)N1CC(C(=O)N2CCC(c3ccccc3)CC2)NC1=O (centres undefined)	none
Cc1ccc(S(=O)(=O)Nc2cc(Cl)c(O)c3ccccc23)c(C)c1	nsP2pro inh 2.5µM | CHIKV nsP2 cell 6.5µM | CHIKV NSP2 FL 7.3µM | Furin counterscr inactive | nsP2 NS23 pep 1.8µM | Papain counter inactive | nsP2pro confirm 2.2µM | HCV NS3 4A cs inconclusive
COc1cccc(C(=O)CCN[C@@H](C)[C@H](O)c2ccccc2)c1	nsP2pro inh 1.6µM | CHIKV nsP2 cell inactive | CHIKV NSP2 FL 5.8µM | Furin counterscr inactive | nsP2 NS23 pep 10µM | Papain counter inactive | nsP2pro confirm 1.3µM | HCV NS3 4A cs inactive
CC(C)C(=O)OC[C@H]1O[C@H](O[C@H]2O[C@H](CO)[C@@H](O)[C@H](O)[C@H]2O)[C@H](O)[C@@H](O)[C@@H]1O	none
CCn1cnnc1CC1CCN(C(=O)c2[nH]nc3c2COc2ccccc2-3)CC1	none
